PubChem BioAssay (NCATS)
Inconclusive results are not listed. Calls of active or inactive are those of the source. Calls follow the shape of the dose curve; as a rule, active = well fitted inhibition curve with a large enough effect; inconclusive = small, poorly fitted or top-dose-only effect; inactive = flat fitted curve, though single readings scatter.

System: CRL-7250
Experiment: qHTS assay to identify novel small-molecules to repurpose for Merkel cell carcinoma treatment (AID 1296009); also: nearly all actives have a fitted effect of over 60% in size
Conditions: MCC and control cell lines, CellTiter-Glo viability, 72 h; at 44.8 µM (top of the series) unless noted
In short: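 CellTiter-Glo luminescence after 72 hr compound exposure at 37 degree celsius gave cell viability. Libraries NPC and MIPE were run as 8- and 11-point dose responses; RLUs normalized to DMSO (negative) and no-cell (cytotoxicity) controls.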

Which outcome does the source give for `COc1ccc(-c2nc3ccc(C4=NNC(=O)CC4C)cc3[nH]2)cc1` (stereo unspecified) here?
The outcome was “inactive”.

With `O=C(CCCN1CCN(c2ccccn2)CC1)c1ccc(F)cc1` as the compound, how does the outcome read?
The outcome was “inactive”.

Which outcome does the source give for `COc1cccc(N(C)C(=S)Oc2ccc3c(c2)CCCC3)n1` here?
The outcome was “inactive”.

For `O=S1(=O)OC(c2ccc(O)cc2)(c2ccc(O)cc2)c2ccccc21`, which outcome is on record?
Its outcome is “inactive”.

Which outcome does the source give for `CC(=O)N1C[C@H](O)C[C@H]1C(=O)O` here?
Its outcome is “inactive”.

`CCCCC(=O)O[C@]1(C(=O)CO)CC[C@H]2[C@@H]3CCC4=CC(=O)CC[C@]4(C)[C@H]3[C@@H](O)C[C@@]21C` was tested. Which outcome did it give?
Its outcome is “inactive”.

How did the outcome turn out when `CN(C)CCCOC1(Cc2ccccc2)CCCCCC1` was run?
Its outcome is “inactive”.

For `C1CCN2C[C@@H]3C[C@@H](CN4CCCC[C@@H]34)[C@H]2C1`, which outcome is on record?
Its outcome is “inactive”.

How did the outcome turn out when `O=C(O)CN(CCOCCOCCN(CC(=O)O)CC(=O)O)CC(=O)O` was run?
Its outcome is “inactive [at 0.588 µM]”.

`Cc1c(N)cccc1C(F)(F)F` was tested. Which outcome did it give?
The outcome was “inactive”.

`CN1CCOC(c2ccccc2)c2ccccc2C1` (stereo unspecified) was tested. Which outcome did it give?
Its outcome is “inactive”.

`CCCCC1(COC(=O)CCC(=O)O)C(=O)N(c2ccccc2)N(c2ccccc2)C1=O` was tested. Which outcome did it give?
The outcome was “inactive”.

Which outcome does the source give for `CC1=CC(=O)c2ccccc2C1=O` here?
Its outcome is “inactive”.

With `NC(N)=NC(=O)c1nc(Cl)c(N)nc1N` as the compound, how does the outcome read?
The outcome was “inactive”.

How did the outcome turn out when `Cc1cc(CC(=O)O)n(C)c1C(=O)c1ccc(Cl)cc1` was run?
Its outcome is “inactive”.

For `CCN1CCCC(OC(=O)C(c2ccccc2)c2ccccc2)C1` (stereo unspecified), which outcome is on record?
Its outcome is “inactive”.

With `Cc1ccc(Cl)c(OCC(O)CNC(C)(C)C)c1` (stereo unspecified) as the compound, how does the outcome read?
Its outcome is “inactive”.

How did the outcome turn out when `C[C@]12CC[C@@H]3c4ccc(O)cc4CC[C@H]3[C@@H]1CC[C@@H]2OC(=O)CCC1CCCC1` was run?
Its outcome is “inactive”.

How did the outcome turn out when `CCNC(=O)NCc1cccc(Cl)c1` was run?
The outcome was “inactive”.

For `CC1(C)OC(=O)Nc2ccc(Br)cc21`, which outcome is on record?
Its outcome is “inactive”.

`O=C(Nc1ccc(C(=O)O)c(O)c1)c1ccccc1` was tested. Which outcome did it give?
The outcome was “inactive”.

How did the outcome turn out when `CN(Cc1cc(Br)cc(Br)c1N)C1CCCCC1` was run?
Its outcome is “inactive”.

Which outcome does the source give for `Cc1c(Cl)cccc1Nc1ccccc1C(=O)O` here?
The outcome was “inactive”.

For `Cc1cccc(CN2CCN(C(c3ccccc3)c3ccc(Cl)cc3)CC2)c1` (stereo unspecified), which outcome is on record?
Its outcome is “inactive”.

With `Cc1cccc(N(C)C(=S)Oc2ccc3ccccc3c2)c1` as the compound, how does the outcome read?
Its outcome is “inactive”.

With `CCCc1ncc(C[n+]2ccccc2C)c(N)n1` as the compound, how does the outcome read?
Its outcome is “inactive”.

For `CC(C)NCCCC1(C(N)=O)c2ccccc2-c2ccccc21`, which outcome is on record?
The outcome was “inactive”.

With `CCN(CC)C(=O)c1cccc(C)c1` as the compound, how does the outcome read?
Its outcome is “inactive”.

Which outcome does the source give for `O=C(O)Cc1ccc2c(c1)C(=O)c1ccccc1CO2` here?
Its outcome is “inactive”.

For `NCCNC(=O)c1ccc(Cl)cn1`, which outcome is on record?
The outcome was “inactive”.

How did the outcome turn out when `CC(=O)[C@H]1CC[C@H]2[C@@H]3CC=C4C[C@@H](O)CC[C@]4(C)[C@H]3CC[C@]12C` was run?
Its outcome is “inactive”.

Which outcome does the source give for `COC1=C(OC)C(=O)C(CCCCCCCCCCO)=C(C)C1=O` here?
Its outcome is “inactive”.

How did the outcome turn out when `CN(C)C(=O)Oc1cccc([N+](C)(C)C)c1` was run?
Its outcome is “inactive”.

Which outcome does the source give for `CC(=O)OCC(=O)[C@@]1(O)CCC2C3CCC4=CC(=O)CC[C@]4(C)C3[C@@H](O)C[C@@]21C` (stereo partly specified) here?
Its outcome is “inactive”.

Which outcome does the source give for `COc1cc(N)c(Cl)cc1C(=O)NC1CCN(Cc2ccccc2)CC1` here?
Its outcome is “inactive”.

With `CC(C)NCC(O)COc1ccc(COCCOC(C)C)cc1` (stereo unspecified) as the compound, how does the outcome read?
Its outcome is “inactive”.
